Test results from PubChem BioAssay.
Results with a measured potency or affinity are listed apart. The source made the active and inactive calls. No cut-off is given here; in the data, nearly all actives have IC50 up to about 0.91 µM.

Target: Calcium-dependent protein kinase 4 (Plasmodium falciparum (isolate 3D7)) (UniProt Q8IBS5)
Test: PfCDPK4 kinase inhibitors, biochemical, TCAMS library (AID 1159588)
Settings: recombinant PfCDPK4, Kinase-Glo ATP depletion luminescence

Calcium-dependent protein kinase 4 (Plasmodium falciparum (isolate 3D7)), sequence (Q8IBS5 whole entry, looked up): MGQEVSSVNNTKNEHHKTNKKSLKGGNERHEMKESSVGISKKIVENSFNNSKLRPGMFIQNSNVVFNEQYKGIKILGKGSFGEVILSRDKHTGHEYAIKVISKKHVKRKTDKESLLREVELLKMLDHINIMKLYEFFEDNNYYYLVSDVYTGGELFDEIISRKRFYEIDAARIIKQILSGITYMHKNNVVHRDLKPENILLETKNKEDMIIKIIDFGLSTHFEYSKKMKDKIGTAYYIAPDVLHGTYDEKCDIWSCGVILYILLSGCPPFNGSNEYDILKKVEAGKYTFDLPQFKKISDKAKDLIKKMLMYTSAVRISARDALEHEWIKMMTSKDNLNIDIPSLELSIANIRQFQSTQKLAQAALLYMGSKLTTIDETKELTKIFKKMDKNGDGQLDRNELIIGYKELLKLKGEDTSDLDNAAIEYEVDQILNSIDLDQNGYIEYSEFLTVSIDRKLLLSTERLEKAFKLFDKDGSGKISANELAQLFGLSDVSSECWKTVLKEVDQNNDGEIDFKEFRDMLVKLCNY

outcome, inactive:
O=C(NCCCCCN1CCC(c2c[nH]c3ccccc23)CC1)Nc1ccc(Cl)c(Cl)c1
O=C(NCCCN1CCC(Cc2ccccc2)CC1)c1cc2c(Cl)nc3ccccc3c2s1
Cc1ccc(NC(=O)c2ccc3ncccc3c2)cc1OC1CCN(Cc2ccco2)C1 (stereo not given)
COc1ccc(CCN2CCC(NCc3cccc(N(C)C)c3)CC2)cc1
O=C(c1cc(-c2ccco2)[nH]n1)N1CCN(S(=O)(=O)c2ccc(Cl)cc2)CC1
O=[N+]([O-])c1cccc(CNCC2CCN(CCc3ccccc3)CC2)c1
C[C@H](Cc1ccc(OCCCCCCCOc2ccc(C[C@@H](C)NC[C@H](O)c3cccc(Cl)c3)cc2)cc1)NC[C@H](O)c1cccc(Cl)c1
COc1cccc(CN2CCCN(Cc3cccc(NC(=O)c4ccc(Cl)c(Cl)c4)c3)CC2)c1
Cc1nc(N)nc(N)c1OCCCOc1ccccc1Br
CC(=O)Nc1cccc(C(=O)Nc2cccc(-c3ccc(-c4nc5ccc(C(F)(F)F)cc5[nH]4)s3)c2)c1
CS(=O)(=O)CCNCc1ccc(-c2ccc3c(Nc4ccc(Cl)cc4F)ccnc3c2)o1
O=C(Nc1ccc(C(F)(F)F)cc1)c1ccc(S(=O)(=O)NC2CCN(CC3CCCCC3)C2)cc1 (stereo not given)
CCOc1c(Br)cc(Br)cc1CNCCCCNc1nc2ccccc2[nH]1
CCc1ccc2nc(-c3ccc(F)cc3)nc(SCC(=O)Nc3sc(C)c(C)c3C#N)c2c1
CCOc1ncccc1CN1CCC(N2CCc3cc(NC(=O)c4ccco4)ccc32)C1 (stereo not given)
Cc1cc(NCCc2ccc(O)cc2)nc(NCC(c2ccccc2)c2ccccc2)n1
CN1CCN(c2ccc(Nc3nc(N)c4ccn(C5CCC5)c4n3)cc2)CC1
CCN1C(=O)C(CC(=O)Nc2cccc(Cl)c2)N(Cc2ccc(OC)c(OC)c2)C1=S (stereo not given)
Cc1cc(N2CCCC2)nc(Nc2ccc(NC(=O)Cc3ccccc3)cc2)n1
Cc1ccc(C(=O)Nc2cc(C(F)(F)F)cc(C(F)(F)F)c2)cc1[N+](=O)[O-]
CC(=O)N(C)C1CCN(Cc2cccc(-c3ccc(-c4nc5ccc(C(F)(F)F)cc5[nH]4)cc3)c2)C1 (stereo not given)
CC(C)Oc1cc2c(cc1NS(=O)(=O)c1ccc(-c3ccc(Cl)s3)cc1F)CCN(C)CC2
O=S(=O)(Nc1ccc2nccc(N3CCNCC3)c2c1)c1ccc(-c2ccccc2)cc1
C=CCN1C(=O)CN(S(=O)(=O)c2ccc(-n3nc(C)cc3C)cc2)C1=S
COc1ccccc1CCNc1nccc(N[C@@H](Cc2ccccc2)C(=O)NCc2cccs2)n1
Cn1cncc1C(=O)NC1CCN(c2ccnc(Nc3ccc(F)cc3)n2)C1 (stereo not given)
NS(=O)(=O)c1ccc(CNc2ccc3ncc(-c4ccc(OC(F)(F)F)cc4)n3n2)cc1
COc1cc(NC(=O)c2sc(-c3ccc(Cl)cc3)cc2NC(=O)N2CCCC2)ccc1OCCN1CCCC1
Cn1c(NCc2cc(F)cc3c2OCOC3)nc2cc(Nc3ccnc(Nc4cccc(CS(C)(=O)=O)c4)n3)ccc21
O=C(C=NO)Nc1ccccc1[N+](=O)[O-]
C/C=C/C=C/C1=NCCc2cc(OCCC)ccc21
O=C(Nc1ccc(N2CCCN(Cc3cccc(F)c3)CC2)cc1)c1ccccc1
N#Cc1ccc(N2CCN(Cc3ccc(-c4ccc(-c5nc6ccccc6[nH]5)s4)cc3)CC2)nc1
Clc1ccc(Nc2nc(NCc3ccccc3)nc(N/N=C/c3ccccn3)n2)cc1
O=C(Nc1cccc(CN2CCCN(Cc3ccc(O)cc3)CC2)c1)c1cccc(C(F)(F)F)c1
COc1ccc(S(=O)(=O)Nc2ccc(C(=O)NCc3ccc(C(F)(F)F)cc3)cc2)cc1N1CCN(CC2CC2)CC1
c1cncc(NCc2ccc(-c3cc4ccncc4cc3OC3CCNCC3)s2)c1
COc1cccc(NC(=O)NC2CCN(c3ccnc(Nc4cc(OC)c(OC)c(OC)c4)n3)C2)c1 (stereo not given)
c1csc(-c2nc(N3CCCC3)ncc2-c2ccsc2)n1
N#Cc1cccc(NC(=O)c2ccc(S(=O)(=O)NCC3CCCN3CC3CCCCC3)cc2)c1 (stereo not given)
